These results are taken from ChEMBL document CHEMBL2218924, “A broad activity screen in support of a chemogenomic map for kinase signalling research and drug discovery” (Biochem J, 2013).

Assay [1] has as its target T1, Serine/threonine-protein kinase 17A (Homo sapiens) (UniProt Q9UEE5).
T1 sequence (whole entry): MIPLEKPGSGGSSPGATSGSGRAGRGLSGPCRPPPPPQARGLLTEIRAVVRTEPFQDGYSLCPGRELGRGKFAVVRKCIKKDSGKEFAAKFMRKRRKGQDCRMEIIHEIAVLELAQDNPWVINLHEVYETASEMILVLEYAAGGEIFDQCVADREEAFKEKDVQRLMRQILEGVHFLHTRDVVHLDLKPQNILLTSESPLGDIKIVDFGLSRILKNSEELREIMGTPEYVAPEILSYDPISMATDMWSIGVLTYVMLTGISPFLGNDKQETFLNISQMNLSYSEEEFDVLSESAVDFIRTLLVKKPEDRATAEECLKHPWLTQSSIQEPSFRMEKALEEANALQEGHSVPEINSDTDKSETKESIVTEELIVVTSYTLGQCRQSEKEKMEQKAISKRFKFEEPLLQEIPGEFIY
As to conditions: at 10 µM.

Assay [2] addresses T2, Dual specificity tyrosine-phosphorylation-regulated kinase 2 (Homo sapiens) (UniProt Q92630).
T2 sequence (whole entry): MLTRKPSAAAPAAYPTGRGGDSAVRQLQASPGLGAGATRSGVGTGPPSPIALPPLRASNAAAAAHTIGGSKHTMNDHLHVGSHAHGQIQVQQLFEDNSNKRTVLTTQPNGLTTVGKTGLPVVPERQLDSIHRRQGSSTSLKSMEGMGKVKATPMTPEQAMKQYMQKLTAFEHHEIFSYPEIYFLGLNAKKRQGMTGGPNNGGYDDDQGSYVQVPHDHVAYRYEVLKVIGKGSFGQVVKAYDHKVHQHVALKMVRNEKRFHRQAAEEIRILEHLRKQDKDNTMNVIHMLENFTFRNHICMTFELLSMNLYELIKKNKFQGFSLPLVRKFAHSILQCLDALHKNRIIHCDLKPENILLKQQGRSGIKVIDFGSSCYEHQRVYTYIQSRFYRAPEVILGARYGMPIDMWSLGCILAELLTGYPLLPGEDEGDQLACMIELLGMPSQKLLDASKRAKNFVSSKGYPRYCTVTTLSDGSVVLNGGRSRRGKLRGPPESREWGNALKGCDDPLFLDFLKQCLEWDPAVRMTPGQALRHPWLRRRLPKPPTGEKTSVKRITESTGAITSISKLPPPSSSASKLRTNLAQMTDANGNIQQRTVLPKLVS
To be noted: at 1 µM.

The target in assay [3] is T2, Dual specificity tyrosine-phosphorylation-regulated kinase 2 (Homo sapiens). As to conditions: at 10 µM.
Assay [4] addresses T3, Ephrin type-A receptor 1 (Homo sapiens) (UniProt P21709).
T3 sequence (whole entry): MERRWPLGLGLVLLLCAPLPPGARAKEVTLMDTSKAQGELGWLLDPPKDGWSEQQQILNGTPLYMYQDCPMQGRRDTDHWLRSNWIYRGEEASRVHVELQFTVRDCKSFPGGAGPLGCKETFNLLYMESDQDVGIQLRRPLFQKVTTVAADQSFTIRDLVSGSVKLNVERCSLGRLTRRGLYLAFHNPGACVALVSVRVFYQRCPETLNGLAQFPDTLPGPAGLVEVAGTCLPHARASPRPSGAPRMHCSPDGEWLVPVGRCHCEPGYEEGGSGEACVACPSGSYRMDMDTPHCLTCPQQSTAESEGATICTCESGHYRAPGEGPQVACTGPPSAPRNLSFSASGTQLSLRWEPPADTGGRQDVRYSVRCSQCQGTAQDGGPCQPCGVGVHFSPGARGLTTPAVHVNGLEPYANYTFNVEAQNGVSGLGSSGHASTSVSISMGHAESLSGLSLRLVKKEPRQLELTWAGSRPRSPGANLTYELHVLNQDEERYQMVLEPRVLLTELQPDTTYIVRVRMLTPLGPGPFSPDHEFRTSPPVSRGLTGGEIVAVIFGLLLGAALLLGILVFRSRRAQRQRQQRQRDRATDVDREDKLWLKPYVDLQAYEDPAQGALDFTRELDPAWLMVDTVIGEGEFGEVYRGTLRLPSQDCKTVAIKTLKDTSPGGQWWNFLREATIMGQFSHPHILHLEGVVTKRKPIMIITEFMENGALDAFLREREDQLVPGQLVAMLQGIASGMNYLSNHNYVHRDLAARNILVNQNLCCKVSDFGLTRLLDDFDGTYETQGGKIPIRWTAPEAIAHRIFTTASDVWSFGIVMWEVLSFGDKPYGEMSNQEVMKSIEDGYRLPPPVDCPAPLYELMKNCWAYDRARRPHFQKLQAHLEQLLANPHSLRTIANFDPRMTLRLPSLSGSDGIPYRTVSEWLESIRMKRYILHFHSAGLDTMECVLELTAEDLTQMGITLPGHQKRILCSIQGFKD
To be noted: at 1 µM.

Assay [5] concerns the target T3, Ephrin type-A receptor 1 (Homo sapiens). As to conditions: at 10 µM.
Assay [6] addresses Ephrin type-A receptor 2 (Homo sapiens) (UniProt P29317). To be noted: at 1 µM.
For assay [7] the target is unchanged. As to conditions: at 10 µM.
In assay [8] the target is T4, Ephrin type-A receptor 3 (Homo sapiens) (UniProt P29320).
T4 sequence (whole entry): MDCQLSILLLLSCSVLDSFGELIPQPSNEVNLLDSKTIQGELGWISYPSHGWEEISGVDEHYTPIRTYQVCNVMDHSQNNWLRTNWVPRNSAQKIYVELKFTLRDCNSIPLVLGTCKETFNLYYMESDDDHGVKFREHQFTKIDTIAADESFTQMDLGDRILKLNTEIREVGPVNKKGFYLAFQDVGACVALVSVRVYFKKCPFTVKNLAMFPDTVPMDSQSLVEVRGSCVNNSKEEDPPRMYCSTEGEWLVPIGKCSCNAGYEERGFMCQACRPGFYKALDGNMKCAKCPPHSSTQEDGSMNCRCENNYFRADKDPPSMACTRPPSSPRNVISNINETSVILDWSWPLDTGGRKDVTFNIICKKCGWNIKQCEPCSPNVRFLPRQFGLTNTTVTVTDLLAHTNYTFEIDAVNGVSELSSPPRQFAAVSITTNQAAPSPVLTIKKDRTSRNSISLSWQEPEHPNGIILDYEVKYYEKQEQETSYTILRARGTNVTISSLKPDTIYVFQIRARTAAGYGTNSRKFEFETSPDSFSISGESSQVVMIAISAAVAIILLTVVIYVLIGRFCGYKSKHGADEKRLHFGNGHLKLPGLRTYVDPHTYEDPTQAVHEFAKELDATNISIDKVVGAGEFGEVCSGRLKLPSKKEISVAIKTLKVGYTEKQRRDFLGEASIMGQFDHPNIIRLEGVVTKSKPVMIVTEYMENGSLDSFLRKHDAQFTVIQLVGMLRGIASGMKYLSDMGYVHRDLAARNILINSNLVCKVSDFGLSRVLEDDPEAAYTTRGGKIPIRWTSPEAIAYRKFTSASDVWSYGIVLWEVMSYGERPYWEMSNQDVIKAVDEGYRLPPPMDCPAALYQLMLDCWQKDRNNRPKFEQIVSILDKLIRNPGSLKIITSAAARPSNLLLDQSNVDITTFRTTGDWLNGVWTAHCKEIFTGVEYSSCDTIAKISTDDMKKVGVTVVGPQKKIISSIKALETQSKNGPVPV
To be noted: at 1 µM.

Sequence of Ephrin type-A receptor 2 (Homo sapiens) (P29317 whole entry): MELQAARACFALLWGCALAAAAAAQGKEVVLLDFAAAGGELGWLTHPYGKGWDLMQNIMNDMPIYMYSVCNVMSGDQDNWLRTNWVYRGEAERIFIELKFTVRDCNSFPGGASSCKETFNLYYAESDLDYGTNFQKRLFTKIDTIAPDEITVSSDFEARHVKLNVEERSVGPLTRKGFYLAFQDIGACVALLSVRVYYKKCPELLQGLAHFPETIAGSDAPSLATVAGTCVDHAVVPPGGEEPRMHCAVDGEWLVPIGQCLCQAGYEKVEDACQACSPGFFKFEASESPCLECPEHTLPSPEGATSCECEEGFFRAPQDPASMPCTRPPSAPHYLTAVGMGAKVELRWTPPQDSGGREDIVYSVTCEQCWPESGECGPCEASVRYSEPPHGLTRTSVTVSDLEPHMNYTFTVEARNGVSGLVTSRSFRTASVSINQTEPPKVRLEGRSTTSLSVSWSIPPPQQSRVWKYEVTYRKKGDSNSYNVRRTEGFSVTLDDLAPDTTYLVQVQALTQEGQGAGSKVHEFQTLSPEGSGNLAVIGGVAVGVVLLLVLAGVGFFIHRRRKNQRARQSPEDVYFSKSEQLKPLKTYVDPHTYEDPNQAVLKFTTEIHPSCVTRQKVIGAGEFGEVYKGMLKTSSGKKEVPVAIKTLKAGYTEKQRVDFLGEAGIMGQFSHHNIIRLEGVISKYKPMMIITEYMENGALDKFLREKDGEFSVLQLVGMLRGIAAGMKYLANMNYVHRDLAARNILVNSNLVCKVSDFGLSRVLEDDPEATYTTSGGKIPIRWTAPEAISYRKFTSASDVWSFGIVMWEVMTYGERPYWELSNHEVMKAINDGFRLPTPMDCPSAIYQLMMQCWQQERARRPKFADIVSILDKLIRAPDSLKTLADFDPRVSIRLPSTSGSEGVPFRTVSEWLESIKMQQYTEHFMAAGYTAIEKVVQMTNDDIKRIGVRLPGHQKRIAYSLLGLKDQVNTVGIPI

The residual activity is the signal under treatment as a percentage of the control signal. As to `COc1ccc(OC)c2c(=S)c3ccccc3[nH]c12`, the residual activity was found to be 97% in assay [1]; 90% in assay [2]; 66% in assay [3]; 113% in assay [4]; 88% in assay [5]; 96% in assay [6]. Moreover, the residual activity was found to be 101% in assay [7] and 90% in assay [8].

Take `CCC(=O)Nc1ccc2ncnc(Nc3cccc(Br)c3)c2c1`: the residual activity was found to be 77% in assay [1]; 99% in assay [2]; 82% in assay [3]; 71% in assay [4]; 89% in assay [5]; 105% in assay [6]. For the same molecule, the residual activity came to 90% in assay [7] and 105% in assay [8].

Turning to `Ic1cccc(CSc2nnc(-c3ccncc3)o2)c1`, the residual activity in assay [1] is 3%; in assay [2], 87%; in assay [3] it was 60%; in assay [4], 95%; in assay [5], 88%; in assay [6], 90%. In addition, the residual activity in assay [7] is 91%; in assay [8] it was 96%.

Turning to `N#CCCc1ccc2c(c1)-c1[nH]c3ccc([N+](=O)[O-])cc3c1CC(=O)N2`, the residual activity in assay [1] is 3%; in assay [2], 28%; in assay [3], 12%; in assay [8] it was 77%.

`N#C/C(=C(\N)Sc1ccc(N)cc1)c1ccccc1C(F)(F)F`: the residual activity in assay [1] is 118%; in assay [2], 105%; in assay [3], 95%; in assay [4], 94%; in assay [5] it was 82%; in assay [6] it was 98%. For the same molecule, the residual activity in assay [7] was determined as 111%; in assay [8], 96%.

With `Cc1ccc(S(=O)(=O)/C=C/C#N)cc1`, the residual activity stood at 95% in assay [1]; 96% in assay [2]; 102% in assay [3]; 95% in assay [4]; 92% in assay [5]; 106% in assay [6]. The residual activity in assay [7] turned out to be 108%; in assay [8], 103%.

In the case of `C[C@@H](N)[C@H]1CC[C@H](C(=O)Nc2ccncc2)CC1`, the residual activity was 67% in assay [1]; 101% in assay [2]; 91% in assay [3]; 101% in assay [4]; 96% in assay [5]; 96% in assay [6]. The residual activity in assay [7] came out at 98%; in assay [8] it was 103%.

With `CN(C)CCCn1cc(C2=C(c3c[nH]c4ccccc34)C(=O)NC2=O)c2ccccc21`, the residual activity in assay [1] was found to be 46%; in assay [5] it was 37%; in assay [6], 102%; in assay [7], 68%; in assay [8] it was 109%.

`O=C1NC(=O)c2c1c1c3ccccc3[nH]c1c1[nH]c3cc(Br)ccc3c21`: the residual activity in assay [1] was 4%; in assay [2], 100%; in assay [3], 75%; in assay [4], 96%; in assay [5], 86%; in assay [6] it was 98%. For the same molecule, the residual activity in assay [7] is 114%; in assay [8], 93%.

Regarding `O=c1cc(-c2cccc3c2Sc2ccccc2S3)oc(N2CCOCC2)c1`, the residual activity was determined as 93% in assay [1]; 101% in assay [2]; 95% in assay [3]; 105% in assay [4]; 94% in assay [5]; 100% in assay [6]. In addition, the residual activity in assay [7] worked out at 82%; in assay [8] it was 100%.

Regarding `Nc1cccc(-c2cc3c(Oc4cccc(O)c4)ncnc3[nH]2)c1`, the residual activity in assay [1] is 32%; in assay [2], 89%; in assay [3], 62%; in assay [4], 2%; in assay [5], -1%; in assay [6], 30%. For the same molecule, the residual activity worked out at 2% in assay [7] and 4% in assay [8].

Take `COc1cc2ncc(-c3ccccc3)nc2cc1OC`: the residual activity in assay [2] was 93%; in assay [3], 99%; in assay [4] it was 90%; in assay [5], 94%; in assay [7] it was 93%.

In the case of `CCN(CC)C(=O)c1ccc(Nc2nc(OCC3CCCCC3)c3nc[nH]c3n2)cc1`, the residual activity in assay [1] is 4%; in assay [4] it was 60%; in assay [5], 8%; in assay [6], 77%; in assay [7] it was 42%.

Take `N#Cc1cnc2cnc(NCc3cccnc3)cc2c1Nc1ccc(F)c(Cl)c1`: the residual activity amounted to 32% in assay [1]; 95% in assay [4]; 79% in assay [5]; 96% in assay [6]; 87% in assay [7]; 96% in assay [8].
